Sampled rows, rich in hits. Any-hit rate of the full collection: about 1.1%.
Mtb BioA inh = inhibitors of Mycobacterium tuberculosis BioA enzyme; purified M. tuberculosis BioA enzyme, plate reader; inhibition, % at 9.99 µM; hit rate 0.096% among 360,000; in the data active means inhibition above about 40%; inconclusive means no clear call, values can overlap the other calls
FadD28 binding = blocks FadD28 binding to the bisubstrate probe. AID 588549. inhibition, % at 12.5 µM. fluorescence polarization. hit rate 0.22% among 360,000; in the data active means inhibition above about 8.5%, passing the limit was not always enough; inconclusive means no clear call, values can overlap the other calls
PfHsp40 rescue = restores yeast growth despite PfHsp40 toxicity; S. cerevisiae expressing PfHsp40, growth rescue, ATP luminescence; growth rescue, % at 12.5 µM; hit rate 0.68% among 340,000; AID 504582; in the data active means growth rescue above about 28%, passing the limit was not always enough; inconclusive means no clear call, values can overlap the other calls;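 further: yeast W303a lacking pdr1 and pdr3 grown in galactose medium; growth measured after three days at 30 °C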
PrP UTR inh = inhibition of PrP 5' UTR reporter expression | cell-based PrP 5' UTR mRNA reporter, plate reader | inhibition, % (test concentration not listed) | hit rate 0.35% among 340,000; in the data active means inhibition above about 52%; further: 0 = median of the neutral control wells
TcdB GH inh = TcdB glycohydrolase inhibition; TcdB glycohydrolase enzymatic assay, plate reader; inhibition, % at 9.99 µM; hit rate 0.24% among 350,000; AID 652162; P18177; in the data active means inhibition above about 10%
Target sequence (P18177 whole entry, looked up): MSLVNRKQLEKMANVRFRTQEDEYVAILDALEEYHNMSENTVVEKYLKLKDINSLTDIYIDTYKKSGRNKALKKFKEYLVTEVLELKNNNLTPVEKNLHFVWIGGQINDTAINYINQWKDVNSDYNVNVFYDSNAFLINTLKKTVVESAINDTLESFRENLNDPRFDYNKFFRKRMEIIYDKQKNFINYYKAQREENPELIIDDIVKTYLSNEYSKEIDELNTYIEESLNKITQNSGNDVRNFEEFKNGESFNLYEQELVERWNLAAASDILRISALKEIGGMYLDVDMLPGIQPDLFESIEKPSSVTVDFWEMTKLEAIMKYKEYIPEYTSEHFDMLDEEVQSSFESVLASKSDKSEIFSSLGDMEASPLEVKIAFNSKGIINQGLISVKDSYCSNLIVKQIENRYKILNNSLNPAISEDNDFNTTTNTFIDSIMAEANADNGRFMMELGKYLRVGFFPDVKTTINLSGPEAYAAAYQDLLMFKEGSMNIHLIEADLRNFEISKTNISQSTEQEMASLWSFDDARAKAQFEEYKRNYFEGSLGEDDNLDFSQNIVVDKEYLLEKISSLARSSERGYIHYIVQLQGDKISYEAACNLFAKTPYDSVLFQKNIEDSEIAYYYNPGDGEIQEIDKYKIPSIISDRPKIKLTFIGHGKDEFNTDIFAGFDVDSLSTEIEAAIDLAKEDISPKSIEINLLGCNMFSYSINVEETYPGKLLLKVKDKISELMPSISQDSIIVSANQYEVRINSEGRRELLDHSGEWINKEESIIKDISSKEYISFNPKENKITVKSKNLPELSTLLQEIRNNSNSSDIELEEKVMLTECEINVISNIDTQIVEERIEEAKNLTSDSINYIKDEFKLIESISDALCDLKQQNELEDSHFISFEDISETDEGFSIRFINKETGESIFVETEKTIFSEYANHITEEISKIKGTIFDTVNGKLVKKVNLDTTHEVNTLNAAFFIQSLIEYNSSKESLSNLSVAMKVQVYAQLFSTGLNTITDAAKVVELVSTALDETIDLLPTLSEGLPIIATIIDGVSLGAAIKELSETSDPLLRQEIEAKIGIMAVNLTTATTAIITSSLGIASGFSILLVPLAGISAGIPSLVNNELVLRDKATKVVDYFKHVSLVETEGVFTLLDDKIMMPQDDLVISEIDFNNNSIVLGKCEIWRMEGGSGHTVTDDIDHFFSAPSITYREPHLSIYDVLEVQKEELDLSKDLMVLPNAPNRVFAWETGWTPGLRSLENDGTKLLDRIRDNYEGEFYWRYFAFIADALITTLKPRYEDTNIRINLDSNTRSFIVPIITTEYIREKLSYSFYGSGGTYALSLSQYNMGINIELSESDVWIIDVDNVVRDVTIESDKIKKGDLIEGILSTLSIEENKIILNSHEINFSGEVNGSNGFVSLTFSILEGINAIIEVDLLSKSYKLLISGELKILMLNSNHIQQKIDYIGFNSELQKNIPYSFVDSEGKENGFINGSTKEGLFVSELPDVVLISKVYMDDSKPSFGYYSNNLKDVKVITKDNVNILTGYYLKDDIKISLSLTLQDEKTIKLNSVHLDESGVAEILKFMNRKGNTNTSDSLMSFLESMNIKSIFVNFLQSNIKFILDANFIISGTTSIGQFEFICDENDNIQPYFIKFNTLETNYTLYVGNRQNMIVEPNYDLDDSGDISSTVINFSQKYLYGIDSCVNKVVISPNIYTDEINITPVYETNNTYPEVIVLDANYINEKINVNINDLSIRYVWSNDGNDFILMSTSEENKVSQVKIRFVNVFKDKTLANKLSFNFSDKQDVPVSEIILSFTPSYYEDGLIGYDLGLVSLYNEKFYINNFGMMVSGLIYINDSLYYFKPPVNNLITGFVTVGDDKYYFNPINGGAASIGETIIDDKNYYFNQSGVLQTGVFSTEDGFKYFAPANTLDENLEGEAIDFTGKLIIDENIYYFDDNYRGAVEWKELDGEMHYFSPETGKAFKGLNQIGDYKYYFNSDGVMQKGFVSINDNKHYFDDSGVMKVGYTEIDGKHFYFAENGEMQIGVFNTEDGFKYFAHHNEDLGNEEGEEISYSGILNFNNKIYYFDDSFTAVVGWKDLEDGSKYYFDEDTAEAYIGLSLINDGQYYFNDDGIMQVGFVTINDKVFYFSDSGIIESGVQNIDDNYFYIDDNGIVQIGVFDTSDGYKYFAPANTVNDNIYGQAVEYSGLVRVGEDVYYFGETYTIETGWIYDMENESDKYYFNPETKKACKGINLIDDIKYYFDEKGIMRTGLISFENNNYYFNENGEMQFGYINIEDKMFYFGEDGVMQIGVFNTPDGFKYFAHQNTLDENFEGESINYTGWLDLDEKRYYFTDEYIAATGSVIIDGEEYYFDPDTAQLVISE
Numbers without * were called inactive; ? = inconclusive; / = not tested or not shown.

SMILES	Mtb BioA inh	FadD28 binding	PfHsp40 rescue	PrP UTR inh	TcdB GH inh
CC(=O)Nc1ccc2c(c1)C(=O)N(C)[C@H]1CC[C@H](CC(=O)NCC3CC3)O[C@H]1CO2	16.9	/	/	/	0.1
Cc1[nH]nc(SCC(=O)N2CCCCCC2)c1[N+](=O)[O-]	1.6	3.7	49.1*	-20.5	0.0
CN1c2ccc(-c3cccc(F)c3)cc2[C@H]2[C@H](CCN2C(=O)c2cccc(F)c2)[C@@H]1CO	/	/	/	/	1.2
O=C(CSc1ccc(-c2ccccn2)nn1)NCc1ccccc1	/	-3.7	270.2*	-19.0	2.1
COc1cccc(C=NNC(=O)c2ccncc2)c1O	-1.1	-2.2	-2.8	-8.8	-20.9
CC(NC(=O)c1cn(C)c2ccc(S(=O)(=O)N3CCCC3)cc2c1=O)c1ccc2c(c1)OCCO2 (centres undefined)	-1.6	-0.8	42.4*	-7.3	/
COc1cccc(NC(=O)CCC2CCN(C(=O)c3sccc3C)CC2)c1	4.1	-0.5	-0.5	-11.5	1.4
Cc1ccc(-c2cc(-c3ccc(C)cc3O)[nH]n2)cc1	-0.8	-0.6	-0.6	-55.7	2.3
Cc1[nH]n(-c2ccccc2)c(=O)c1-c1ccccc1	1.2	0.6	-0.2	-16.8	/
COc1cc(/C=N/n2nnnc2N)ccc1OCC(N)=O	3.7	-3.8	0.1	-24.2	/
O=C(N[C@@H]1CC[C@@H](CCNS(=O)(=O)c2ccc(Cl)cc2)O[C@H]1CO)c1cnccn1	7.7	/	/	/	-0.3
CCOC(=O)c1sc(=S)n(-c2ccc(OC)cc2)c1C	-0.2	-1.9	/	/	0.4
COc1ccc(-c2cc(-c3c(O)c(OC)c4occc4c3OC)[nH]n2)cc1OC	1.1	3.8	31.5*	-23.8	0.8
CCC(=O)N1CC[C@@H]2[C@H]1c1cc(-c3ccc(OC)cc3)ccc1N[C@@H]2CO	-1.0	/	/	/	/
CCCCn1c(O)c(/C=C/C=C/C=Nc2ccccc2)sc1=S	/	-0.3	41.6*	-16.3	0.5
O=C(CSc1ccc(-c2ccccn2)nn1)c1ccc([N+](=O)[O-])cc1	/	-0.8	94.6*	-19.9	0.6
CCOc1cc(S(=O)(=O)NC2CCCCCC2)ccc1F	8.2	-4.6	47.6*	-13.4	/
CN1[C@@H]2c3ccc(-c4ccc(F)cc4)c(=O)n3C[C@H]1[C@H](CO)[C@H]2C(=O)Nc1nccs1	0.5	/	/	/	-0.1
CC(=O)N1CCN(c2nnc(-c3ccc(C)cc3)c3ccccc23)CC1	/	-4.5	2.8	24.6	1.3
CCOC(=O)c1c(C)[nH]sc1=S	-3.6	-1.3	-0.8	-7.2	/
COc1ccccc1S(=O)(=O)N[C@H]1C=C[C@@H](CC(=O)N2CCCCC2)O[C@H]1CO	-1.0	/	/	/	-3.6
O=c1c(Cl)c(Cl)cnn1Cc1nnc(-c2ccc(Cl)cc2)o1	/	-3.4	235.7*	-45.1	0.2
COc1ccccc1-c1cn[nH]c1-c1ccc(OCc2ccccc2)cc1O	/	0.5	213.7*	0.9	1.3
CN1c2ccc(-c3ccccc3)cc2[C@@H]2[C@@H](CCN2C(=O)c2ccc3c(c2)OCO3)[C@H]1CO	/	/	/	/	-1.0
Cc1ccc(NS(=O)(=O)c2cc([N+](=O)[O-])ccc2NNC(=S)Nc2cccc(Cl)c2)c(C)c1	/	8.6*	24.3	-12.0	/
SMILES	Mtb BioA inh	FadD28 binding	PfHsp40 rescue	PrP UTR inh	TcdB GH inh
Cc1ccc(/C=C2/SC(=O)NC2=S)o1	-1.7	15.7*	3.1	-26.5	/
CN1CCN(C(=O)C[C@H]2CC[C@H](NC(=O)Nc3ccccc3F)[C@@H](CO)O2)CC1	-3.8	/	/	/	0.8
COCC(=O)Nc1ccc2c(c1)[C@@H]1C[C@@H](CC(=O)NCc3ccc(Cl)cc3)O[C@@H](CO)[C@@H]1O2	0.8	/	/	/	/
O=C1CC(=O)N(Cc2ccco2)C(=O)N1	-2.8	4.3	2.8	-13.4	/
O=c1oc2ccccc2cc1-c1ccc(O)cc1	/	1.4	2.3	-76.6	3.7
C[C@H](N)C(=O)NC[C@H]1O[C@@H](n2cnc3c(N)ncnc32)[C@H](O)[C@@H]1O	-0.3	-0.4	-2.3	-9.6	0.3
Cc1ccc(S(=O)(=O)N2[C@@H](c3ccc(Cl)cc3)C(C(=O)O)=CC[C@H]2c2ccc(Cl)c(Cl)c2)cc1	7.3	-21.7	304.0*	-19.0	-0.3
COc1ccc(NC(=O)N(C)C[C@@H]2Oc3c(NC(=O)C4CC4)cccc3C(=O)N([C@H](C)CO)C[C@@H]2C)cc1	-0.7	/	/	/	-0.3
CC1=C/C(=N\OS(=O)(=O)c2ccccc2)C(C(C)C)=CC1=O	/	0.8	46.3*	-8.3	/
COCC(=O)Nc1ccc2c(c1)OC[C@@H](C)N(Cc1ccccn1)C[C@@H](C)[C@H](OC)CN(C)C2=O	0.0	/	/	/	-0.1
CCc1c(C2(O)CCCCC2)[nH]c2cc(C(F)(F)F)ccc12	1.0	-1.0	299.0*	-22.2	/
CCCCn1c(-c2cccc3ccccc23)nc2cc3[nH]c(=O)c(C(C)C)nc3cc21	2.1	-5.3	1.4	-5.6	0.2
COCCNC(=O)[C@@H]1[C@@H](CO)[C@@H]2Cn3c(cccc3=O)[C@H]1N2S(=O)(=O)c1ccccc1C	-1.7	/	/	/	1.4
Cc1nc(SCc2ccc(OCCC(C)C)cc2)n[nH]1	/	-2.8	300.9*	-58.2	0.7
S=C(NCc1ccccc1)NCc1cccc(CNC(=S)NCc2ccccc2)c1	3.2	24.9*	22.8	2.9	0.9
CCCCSc1ccc2nc(-c3ccc(C#N)cc3)cn2c1	-0.2	-3.5	3.0	-64.6	/
O=C1C(Nc2ccccc2)=C/C(=N/S(=O)(=O)c2cccs2)c2ccccc21	0.0	4.4	265.6*	-73.2	/
COc1ccc(OC)c(N2C(=O)NC(=O)/C(=C\c3ccc([N+](=O)[O-])s3)C2=O)c1	1.5	23.4*	-0.9	-24.2	0.3
Cc1cc(C)cc(OCC(=O)N(C)CC(=O)Nc2ccc(Cl)c(C(F)(F)F)c2)c1	-2.2	-2.0	50.6*	-30.0	-1.0
O=C1COc2ccc(C(=O)COC(=O)CNS(=O)(=O)c3cccc(F)c3)cc2N1	-0.7	-3.3	0.6	/	12.0*
COn1c(-c2ccc(Cl)cc2)nc2ccc(Cl)cc21	-1.7	-6.5	0.2	-39.2	/
O=C([C@@H]1[C@@H](CO)[C@@H]2Cn3c(ccc(-c4ccc(F)cc4)c3=O)[C@H]1N2)N1CCCCC1	-0.5	/	/	/	0.6
O=C(O)c1cccc(N/N=C/c2cc(Br)cc(Br)c2O)c1	9.3	27.5*	-1.3	-17.1	/
CN(C)C(=O)c1cccc(-c2ccc3c(c2)[C@H]2[C@H](CCN2C(=O)C2CCOCC2)[C@@H](CO)N3)c1	/	/	/	/	2.4
COc1ccc2c(c1)OC[C@H]1[C@H]2N2C(=O)c3cc(OC)c(OC)cc3NC(=O)[C@@]2(C)[C@H]1c1ccccc1	-1.8	-9.5	43.7*	-88.8	-0.3
Cc1ccc(C(=O)N2C(=O)C(c3ccccc3)Oc3ccccc32)cc1 (centres undefined)	/	1.4	110.1*	13.2	2.5
NC(=O)NN=C1CC2CC1C1C=CCC21 (centres undefined)	/	-2.0	0.4	-10.8	13.6*
COCC#Cc1ccc2c(c1)O[C@H](CN(C)C(=O)Nc1ccc(OC)cc1)[C@H](C)CN([C@@H](C)CO)S2(=O)=O	3.6	/	/	/	-0.3

High-throughput results: PubChem BioAssay, Broad Institute
